This note sets out measurements from PubChem BioAssay (Tox21).

Inconclusive results are not listed. Calls of active or inactive are those of the source. The call rests on the fitted dose curve.
On the % scale 0 is the no-effect control and ±100 the full control effect.

The target of this assay is Beta-2 adrenergic receptor (Homo sapiens) (UniProt P07550). As to the kind of experiment: Adrenergic beta2 receptor (ADRB2) small molecule antagonists, cell-based qHTS assay (AID 1963592). Further: nearly all actives have a fitted effect of over 50% in size. To be noted: CHO-ADRB2 cells, isoproterenol-stimulated cAMP HTRF ratio, 0.5 h; series mostly up to 92.4 µM; activity change, negative = inhibition: at the top concentration. The method, boiled down: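 Cells (CHO, stable ADRB2 overexpression) incubated 18-20hr at 37C; compounds added from DMSO; agonist mix (1nM isoproterenol, 100uM IBMX, 25uM Ro-20-1724) added; 0.5hr RT; d2-cAMP and anti-cAMP-cryptate added; 1hr RT; 665/615 nm read.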
Sequence of Beta-2 adrenergic receptor (Homo sapiens) (P07550 whole entry, looked up): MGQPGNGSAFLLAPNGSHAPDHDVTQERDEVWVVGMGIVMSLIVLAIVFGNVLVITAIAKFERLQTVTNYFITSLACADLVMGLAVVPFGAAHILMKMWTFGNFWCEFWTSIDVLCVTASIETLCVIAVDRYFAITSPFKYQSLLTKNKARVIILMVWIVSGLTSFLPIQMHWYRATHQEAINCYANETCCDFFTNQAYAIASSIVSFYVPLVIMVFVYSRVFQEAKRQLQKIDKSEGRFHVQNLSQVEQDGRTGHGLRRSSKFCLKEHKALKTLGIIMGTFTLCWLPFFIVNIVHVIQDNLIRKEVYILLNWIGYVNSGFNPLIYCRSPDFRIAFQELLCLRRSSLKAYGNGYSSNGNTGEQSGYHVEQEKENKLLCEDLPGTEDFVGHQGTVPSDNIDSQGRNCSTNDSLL
(Quantitative high-throughput screening tests each substance at several concentrations.)
For the compound `COc1cc(C)nc(-n2nc(C)cc2OC)n1`, the “activity change, negative = inhibition” value was 1.32% [at 42.5 µM] (inactive).

`C=C1C(=C/C=C2\CCC[C@]3(C)[C@@H]([C@H](C)/C=C/[C@@H](O)C4CC4)CC[C@@H]23)C[C@@H](O)C[C@@H]1O`: the “activity change, negative = inhibition” value is 5.54% [at 42.5 µM] (inactive).

On to `O=P(c1ccccc1)(c1ccccc1)c1ccccc1`, for which the “activity change, negative = inhibition” value is -0.514% (inactive).

In the case of `Cc1cnc(C(=O)NCCc2ccc(S(=O)(=O)NC(=O)NC3CCCCC3)cc2)cn1`, the Potency result is “inactive”.

Consider `CC1(C)CCC[C@]2(C)[C@H]3CCO[C@]3(C)CC[C@@H]12`, for which the “activity change, negative = inhibition” value is 0.585% (inactive).

`O=C(NCC(O)CO)c1c(I)c(C(=O)NCC(O)CO)c(I)c(N(CCO)C(=O)CO)c1I` (stereo not drawn): the “activity change, negative = inhibition” value is 10.6% [at 42.5 µM] (inactive).

For the compound `CC[C@@H]([C@H](C)O)n1ncn(-c2ccc(N3CCN(c4ccc(OC[C@@H]5CO[C@@](Cn6cncn6)(c6ccc(F)cc6F)C5)cc4)CC3)cc2)c1=O`, the “activity change, negative = inhibition” value was 0.668% [at 42.5 µM] (inactive).

In the case of `Cc1c(C)n(Cc2ccccc2)c2ccc(C(=O)OCCN(C)C)cc12`, the “activity change, negative = inhibition” value was -8.99% [at 42.5 µM] (inactive).

For the compound `Clc1ccccc1CN1CCc2sccc2C1`, the “activity change, negative = inhibition” value is 0.364% [at 42.5 µM] (inactive).

Regarding `CC(C)(C)c1ccc(C(=O)CCCN2CCC(OC(c3ccccc3)c3ccccc3)CC2)cc1`, the “activity change, negative = inhibition” value was 2.2% [at 42.5 µM] (inactive).

Take `COc1ccc2cc([C@H](C)C(=O)O)ccc2c1`: the Potency entry is “inactive”.

On to `CC1CCCC1`, for which the “activity change, negative = inhibition” value is 2.81% (inactive).

As to `CN1[C@@H]2CC(OC(=O)[C@H](CO)c3ccccc3)C[C@H]1[C@@H]1O[C@@H]12` (stereo partly drawn), the Potency entry was “inactive”.

Turning to `CS(=O)(=O)c1ccc([C@@H](CC2CCCC2)C(=O)Nc2cnccn2)cc1Cl`, the “activity change, negative = inhibition” value was -0.415% (inactive).

As to `CCCCOC(=O)c1ccccc1C(=O)OCC(CC)CCCC` (stereo not drawn), the “activity change, negative = inhibition” value was -5.46% (inactive).

In the case of `COc1ccc2ccccc2c1`, the “activity change, negative = inhibition” value was -8.24% (inactive).

Consider `CN(C)CCOC(c1ccccc1)c1ccccc1`, for which the Potency result is “inactive”.

For the compound `CCOC(=O)CC(=O)C(=O)OCC`, the “activity change, negative = inhibition” value was -1.69% (inactive).
